# Shown are actives, neighbours in structure and some others; about 5% of the full set was active somewhere.
# AHR act – human AHR activation; activation, % at 5 µM; 320,000 compounds, 2.5% hits; AHR-responsive luciferase reporter cells, luminescence; AID 2796; in the data active means activation above about 47%;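 further: 0% = vehicle wells and 100% = reference agonist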
# SENP8 block-1 – blocks human SENP8 cleavage of Nedd8 substrate | recombinant SENP8, Nedd8 substrate fluorescence | AID 602440 | Q96LD8 | 360,000 compounds, 0.64% hits | inhibition, % at 20 µM; in the data active means inhibition mostly above about 40%, no sharp cut-off; inactive means mostly below about 27%
# Target sequence (Q96LD8 whole entry, looked up): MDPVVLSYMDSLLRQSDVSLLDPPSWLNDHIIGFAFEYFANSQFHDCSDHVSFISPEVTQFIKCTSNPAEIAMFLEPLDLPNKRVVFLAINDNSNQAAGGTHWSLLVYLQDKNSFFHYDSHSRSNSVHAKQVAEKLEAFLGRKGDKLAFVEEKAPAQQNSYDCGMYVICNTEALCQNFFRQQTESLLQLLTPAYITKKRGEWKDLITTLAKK
# SENP8 block-2 – SENP8 protease inhibition; Q96LD8; purified SENP8, Z-RLRGG-aminoluciferin cleavage, luminescence; inhibition, % at 10 µM; 330,000 compounds, 1.2% hits; AID 2540; in the data active means inhibition above about 50%
# SENP7 block – SENP7 protease inhibition | Q9BQF6 | recombinant SENP7, Z-RLRGG-aminoluciferin luminescence, 40 min | inhibition, % at 5 µM | 330,000 compounds, 1.5% hits | AID 434973;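 active means inhibition above about 50% at the single test dose, limit read from the data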;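 further: plate controls were DMSO with enzyme for no effect and no enzyme buffer wells for full effect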
# SENP6 inh – inhibitors of human SENP6 protease | Q9GZR1 | Recombinant SENP6 catalytic domain, aminoluciferin luminescence | inhibition, % at 10 µM | 330,000 compounds, 1.8% hits;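 active means inhibition above about 50% at the single tested dose, limit read from the data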;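 further: plate controls were DMSO wells with enzyme for no effect and DMSO wells lacking enzyme for full effect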
# EBI2 antag – EBI2 (human) antagonism; P32249; EBI2 beta-arrestin recruitment, luminescence, 7a,25-OHC stimulated; inhibition, % at 5 µM; 360,000 compounds, 0.81% hits; in the data active means inhibition above about 38%;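 further: enzyme fragment complementation signal reports receptor beta-arrestin coupling in cells; 0% = agonist plus DMSO wells and 100% = wells without agonist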
# Target sequence (P32249 whole entry, looked up, the tested form may be a part): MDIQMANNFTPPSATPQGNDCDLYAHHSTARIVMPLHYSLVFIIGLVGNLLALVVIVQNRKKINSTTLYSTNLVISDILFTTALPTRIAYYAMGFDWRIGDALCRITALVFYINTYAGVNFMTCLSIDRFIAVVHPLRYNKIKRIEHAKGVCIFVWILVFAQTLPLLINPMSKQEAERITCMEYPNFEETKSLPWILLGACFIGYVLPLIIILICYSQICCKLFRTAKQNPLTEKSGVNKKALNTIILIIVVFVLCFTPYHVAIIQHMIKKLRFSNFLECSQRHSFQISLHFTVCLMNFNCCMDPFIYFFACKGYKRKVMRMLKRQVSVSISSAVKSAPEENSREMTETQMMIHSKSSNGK
# * hit, by the source's call; i = inactive; / = no result shown.
SMILES,AHR act,SENP8 block-1,SENP8 block-2,SENP7 block,SENP6 inh,EBI2 antag
Cc1cc(Nc2ccc(Br)cc2F)n2nc(C)nc2n1,55.8*,3.7,-4.8,7.3,1.0,-10.0
Cc1ccc2c(c1)N(CC(=O)N1CCCC1)C(=O)CO2,31.0,0.2,5.4,4.9,-9.0,-0.2
COc1cccc(N=Nc2c(N)[nH]n3c(=O)cc(-c4ccccc4)nc23)c1,0.7,65.3*,16.5,12.2,23.4,10.3
CN(CC(=O)Nc1ccccc1Sc1ccccc1)C1CCCCC1,1.2,16.4,2.9,6.3,-25.0,10.5
COc1cc(-c2ccc(N3C(c4ccsc4)=Cc4ccccc4C3CC(C)=O)cc2)cc(OC)c1OC (stereo unspecified),/,-390.6,/,/,/,9.8
CCN1CCN(C(c2cccs2)C(C)NC(=S)Nc2cccc(C)c2C)CC1 (stereo unspecified),-0.4,17.6,4.0,-1.1,-11.6,2.0
COc1ccccc1-c1nnc(NC(=O)C(C)SC2=NCCS2)s1 (stereo unspecified),57.0*,-60.2,-1.0,10.7,9.8,-2.7
[O-]/[N+](=C/c1ccc(F)cc1)c1ccc(Cl)cc1,63.6*,22.8,-1.2,8.8,5.0,7.0
O=C(NCc1ccccc1)C(=O)NCC(c1ccco1)N1CCN(c2ccccc2F)CC1 (stereo unspecified),5.7,11.3,2.9,2.6,-10.8,4.0
Cc1ccc(N(CC(=O)Nc2ccc(Br)c(C)c2)S(=O)(=O)c2c(C)[nH]c(=O)[nH]c2=O)cc1,6.0,3.4,-8.1,11.9,-2.5,-11.0
COc1ccc(NC(C)c2cc(Cl)ccc2O)cc1 (stereo unspecified),6.0,47.0*,-6.1,-5.4,-11.9,10.9
CCC(C(=O)NC1CCCC1)n1c(-c2ccnc3ccccc23)nc2ccccc21 (stereo unspecified),/,-335.4,/,/,/,-11.0
CN(C)c1ccc(/C=N/N2CCN(c3ccccn3)CC2)cc1,1.2,11.2,62.0*,77.7*,74.5*,-10.0
O=C(NCc1ccccc1)c1nccnc1CO,0.5,6.3,-2.5,-1.2,-10.6,-16.2
Cc1nn(CC(C)C)c(Cl)c1C(=O)NCC1CCCO1 (stereo unspecified),/,13.6,/,/,/,-17.5
Cc1cccc(-c2nnc(NC(=O)c3cccs3)s2)c1,47.8*,-256.9,-14.3,7.3,1.4,-1.5
Cc1ccc(N2CC(=O)Nc3c(oc4nc(-c5ccccc5)cc(C)c34)C2=O)cc1,-0.5,-69.7,3.5,4.0,-2.9,3.5
COc1ccc(-c2nn(-c3ccccc3)cc2C(N)=O)cc1OC,75.0*,1.0,-8.7,12.6,8.3,3.6
COc1ccc(C(C)(C)C)cc1NC(=O)Nc1ccc2c(c1)OCO2,78.9*,27.6,-8.1,1.7,-14.1,29.2
Cc1nn(-c2ccccc2)c2sc(C(=O)O)cc12,0.7,18.4,3.1,1.1,-8.9,-23.3
C=CCNc1nc2ccccc2nc1NS(=O)(=O)c1ccc(Br)cc1,-0.6,-316.2,3.9,1.7,0.7,-8.9
COc1ccc(NC(=O)c2ccc3c(c2)N(C)CCS3)cc1,72.1*,-396.2,2.0,15.2,14.8,6.4
O=C(Nc1cccc2ncccc12)c1ccc(-c2ccc(Br)cc2)o1,52.7*,2.6,-6.0,9.7,-6.5,19.3
O=C(Cc1ccc(Br)cc1)N1CCOCC1,-1.4,8.7,-0.7,5.8,-4.6,0.0
Cn1c(C(O)c2ccc(Br)cc2)nc(Cl)c1Cl (stereo unspecified),61.5*,4.2,-5.2,4.8,-10.6,-3.0
SMILES,AHR act,SENP8 block-1,SENP8 block-2,SENP7 block,SENP6 inh,EBI2 antag
COc1ccccc1N1C(=O)S/C(=C\c2cccs2)C1=O,77.9*,28.0,-8.4,0.6,-14.3,11.7
CN(C)c1cccc(-c2cc(Nc3ccc(C(C)(C)C)cc3)ncn2)c1,/,i,/,/,/,6.6
Cc1cccc(OCc2nnc(SCC(=O)N3c4ccccc4Sc4ccc(Cl)cc43)o2)c1,-4.0,10.1,4.3,8.2,3.4,23.5
Cc1c(O)ccc(C(=O)CN2CCN(c3ccc(F)cc3)CC2)c1O,18.8,-41.2,-0.5,8.5,7.0,5.9
CCCc1cc(=O)oc2c3c(cc(OCC(=O)N4CCC(C(=O)O)CC4)c12)OC(C)(C)CC3,/,2.7,/,/,/,-1.8
CNC(=S)N1N=C(c2ccc(C)cc2)CC1c1ccc(N(C)C)cc1 (stereo unspecified),4.7,12.4,4.4,-3.1,11.6,86.7*
COc1cc(C2NCCc3c2[nH]c2ccccc32)ccc1OC(C)C (stereo unspecified),12.2,/,-3.8,-0.8,2.4,/
CCN(C(=O)COC(=O)/C=C/c1c(C)nn(Cc2ccc(C)cc2)c1C)C1CCS(=O)(=O)C1 (stereo unspecified),0.1,0.3,-1.1,9.9,-9.9,-7.4
COc1ccc(C(=O)O/N=C/c2c(C(F)(F)F)nn(C)c2SCc2ccccc2Cl)cc1,2.0,19.0,0.1,11.1,-3.0,50.4*
COc1cc(C2Nc3cccc4cccc(c34)N2)cc(OC)c1O,-1.1,58.0*,8.5,97.6*,18.7,6.3
COc1ccccc1/C=N\NC(=O)c1ccc(COc2ccc(C)c(C)c2)o1,48.9*,-10.2,-2.0,3.3,-2.2,12.6
COc1ccc(N2C(c3ccsc3)=Cc3cc4c(cc3C2c2c[nH]c3ccccc23)OCO4)cc1 (stereo unspecified),/,-388.9,/,/,/,6.9
COc1ccccc1NC(=O)Nc1nc(CC(=O)Nc2cc(F)ccc2F)cs1,62.7*,-74.9,7.3,-1.4,-6.1,-3.1
CN(C)c1ccc(Nc2cc(Cl)ncn2)cc1,73.1*,39.0,-18.9,-10.7,1.9,4.5
Cc1ccc(S(=O)(=O)C(C#N)c2nc3ccccc3nc2N2CCCC2)cc1 (stereo unspecified),11.3,i,77.2*,41.9,73.3*,-1.9
COc1ccc(NC(=O)N2CCCC(c3nc(-c4ccc(C(C)C)cc4)no3)C2)cc1 (stereo unspecified),-13.2,11.3,-1.5,-0.8,-6.5,72.5*
COCCn1c(SCC(=O)Nc2sccc2C(N)=O)nnc1-c1ccncc1,2.9,6.5,0.7,-7.4,-5.2,-9.3
CCC(c1nnnn1Cc1ccc(F)cc1)N(CCCO)Cc1cc2cc3c(cc2[nH]c1=O)OCO3 (stereo unspecified),72.7*,-461.4,0.4,0.4,0.8,3.7
O=C(COc1ccccc1)Nc1ccc(-c2nnc(-c3ccco3)o2)cc1,4.1,-453.4,-16.4,-15.2,1.9,10.4
COC(=O)C1=C(C(=O)OC)SC(=C2C(=S)C(C)(C)N(C(=O)C(C)C)c3ccccc32)S1,-0.4,46.3*,1.1,8.1,2.4,30.7
O=C(NC1CC1)c1cccc(NC(=O)c2cnn(-c3ccccc3)n2)c1,59.4*,7.8,-3.8,0.4,-19.5,7.6
COc1cc2c(cc1NCc1ccccn1)oc1ccccc12,62.7*,-497.6,-1.4,3.5,-4.6,7.2
Cc1cc(=O)oc2cc(O)cc(OCc3ccccc3)c12,/,i,/,/,/,0.9
CS/C(N)=N/N=C/c1cc(Br)cc(Br)c1O,66.4*,-37.4,-2.6,5.5,-9.6,2.7
Oc1c(CN2CCOCC2)cc(CN2CCOCC2)c(O)c1O,/,52.2*,/,/,/,-3.8
